Assay results as given in PubChem BioAssay AID1159580 (chemical genetic matrix, 2015).
About 2,000 (36%) of roughly 5,500 compounds were called active. Roughly 18% stayed inconclusive and do not appear here. Cut-off read from the data, not from the text of the source: active = normalized growth mostly below about 0.91 (no sharp cut-off); inconclusive = no clear call, values can overlap the other calls; inactive = mostly above about 0.92. The list shows a part of the results.

Test: chemical genetic growth profiling, strain panel (AID 1159580);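 note: tested at 20 µM; growth read once vehicle control cultures reached saturation at 30 °C; 1 = growth at the plate median or of vehicle wells; lower values mean less growth of the strain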
Conditions: growth OD

Measured: normalized growth

COc1c(C)c2c(c(C)c1Cl)Oc1c(Cl)c(OC)c(Cl)c(C)c1C(=O)O2
inactive: S. cerevisiae deletion strains, locus YAL013W, strain DEP1, hits give low values 0.992 | S. cerevisiae deletion strains, locus YBR021W, strain FUR4, hits give low values 1.05 | S. cerevisiae deletion strains, locus YBR229C, strain ROT2, hits give low values 1.01 | S. cerevisiae deletion strains, locus YCL029C, strain bik1, hits give low values 1.02 | S. cerevisiae deletion strains, locus YDL035C, strain GPR1, hits give low values 1.01 | S. cerevisiae deletion strains, locus YDL074C, strain BRE1, hits give low values 1 | S. cerevisiae deletion strains, locus YDL101C, strain DUN1, hits give low values 1.01 | S. cerevisiae deletion strains, locus YDL134C, strain PPH21, hits give low values 1.01 | S. cerevisiae deletion strains, locus YDL185W, strain tfp1, hits give low values 1.02 | S. cerevisiae deletion strains, locus YDL192W, strain arf1, hits give low values 1.02 | S. cerevisiae deletion strains, locus YDR101C, strain arx1, hits give low values 1.01 | S. cerevisiae deletion strains, locus YDR150W, strain NUM1, hits give low values 1.02 | S. cerevisiae deletion strains, locus YDR162C, strain NBP2, hits give low values 0.987 | S. cerevisiae deletion strains, locus YDR318W, strain mcm21, hits give low values 1.03 | S. cerevisiae deletion strains, locus YDR388W, hits give low values 1.01 | S. cerevisiae deletion strains, locus YDR502C, strain sam2, hits give low values 1.01 | S. cerevisiae deletion strains, locus YEL061C, strain CIN8, hits give low values 1.01 | S. cerevisiae deletion strains, locus YER110C, hits give low values 1.02 | S. cerevisiae deletion strains, locus YER155C, strain BEM2, hits give low values 1.01 | S. cerevisiae deletion strains, locus YER167W, strain BCK2, hits give low values 1.03 | S. cerevisiae deletion strains, locus YGL078C, strain dbp3, hits give low values 1.01 | S. cerevisiae deletion strains, locus YGL086W, strain mad1, hits give low values 1.02 | S. cerevisiae deletion strains, locus YGL248W, strain PDE1, hits give low values 1.02 | S. cerevisiae deletion strains, locus YGR078C, strain PAC10, hits give low values 1.01 | S. cerevisiae deletion strains, locus YGR135W, strain pre9, hits give low values 1 | S. cerevisiae deletion strains, locus YGR229C, strain SMI1, hits give low values 0.991 | S. cerevisiae deletion strains, locus YGR252W, strain gcn5, hits give low values 1.05 | S. cerevisiae deletion strains, locus YHR030C, strain SLT2, hits give low values 1.02 | S. cerevisiae deletion strains, locus YHR079C, strain IRE1 (second series), hits give low values 1.03 | S. cerevisiae deletion strains, locus YHR094C, strain hxt1, hits give low values 1.01 | S. cerevisiae deletion strains, locus YHR129C, strain ARP1, hits give low values 1.02 | S. cerevisiae deletion strains, locus YHR200W, strain rpn10, hits give low values 1.02 | S. cerevisiae deletion strains, locus YIL066C, strain RNR3, hits give low values 1 | S. cerevisiae deletion strains, locus YIL073C, strain SPO22, hits give low values 1.08 | S. cerevisiae deletion strains, locus YIL125W, strain kgd1, hits give low values 1.02 | S. cerevisiae deletion strains, locus YIR030C, strain dcg1, hits give low values 1.01 | S. cerevisiae deletion strains, locus YJL095W, strain BCK1, hits give low values 1.02 | S. cerevisiae deletion strains, locus YJL134W, strain LCB3, hits give low values 1.01 | S. cerevisiae deletion strains, locus YJL168C, strain set2, hits give low values 1.01 | S. cerevisiae deletion strains, locus YJL187C, strain SWE1 (second series), hits give low values 1.01 | S. cerevisiae deletion strains, locus YJR043C, strain POL32, hits give low values 1.04 | S. cerevisiae deletion strains, locus YJR075W, strain HOC1, hits give low values 1.01 | S. cerevisiae deletion strains, locus YKL009W, strain mrt4, hits give low values 1.03 | S. cerevisiae deletion strains, locus YKL068W, hits give low values 1.01 | S. cerevisiae deletion strains, locus YKL085W, strain MDH1 (second series), hits give low values 1.02 | S. cerevisiae deletion strains, locus YKL085W, strain MDH1, hits give low values 1.02 | S. cerevisiae deletion strains, locus YKL190W, strain CNB1, hits give low values 1.01 | S. cerevisiae deletion strains, locus YKR001C, strain vps1, hits give low values 1.03 | S. cerevisiae deletion strains, locus YLR039C, strain RIC1, hits give low values 1.06 | S. cerevisiae deletion strains, locus YLR058C, strain SHM2, hits give low values 1.02 | S. cerevisiae deletion strains, locus YLR102C, strain apc9, hits give low values 1.01 | S. cerevisiae deletion strains, locus YLR262C, strain YPT6, hits give low values 1.02 | S. cerevisiae deletion strains, locus YLR268W, strain sec22, hits give low values 0.997 | S. cerevisiae deletion strains, locus YLR330W, strain CHS5, hits give low values 1.02 | S. cerevisiae deletion strains, locus YLR342W, strain FKS1 (second series), hits give low values 1.08 | S. cerevisiae deletion strains, locus YLR371W, strain rom2, hits give low values 1.02 | S. cerevisiae deletion strains, locus YLR418C, strain cdc73, hits give low values 0.989 | S. cerevisiae deletion strains, locus YML016C, strain PPZ1, hits give low values 1.01 | S. cerevisiae deletion strains, locus YML032C, strain rad52, hits give low values 1.03 | S. cerevisiae deletion strains, locus YML124C, strain tub3, hits give low values 1.01 | S. cerevisiae deletion strains, locus YMR078C, strain ctf18, hits give low values 1.02 | S. cerevisiae deletion strains, locus YMR223W, strain ubp8, hits give low values 1.03 | S. cerevisiae deletion strains, locus YMR263W, strain SAP30, hits give low values 1.01 | S. cerevisiae deletion strains, locus YMR307W, strain GAS1, hits give low values 1.06 | S. cerevisiae deletion strains, locus YNL067W, strain RPL9B, hits give low values 1.01 | S. cerevisiae deletion strains, locus YNL128W, strain TEP1, hits give low values 0.967 | S. cerevisiae deletion strains, locus YNL153C, strain GIM3, hits give low values 1 | S. cerevisiae deletion strains, locus YNL233W, strain BNI4, hits give low values 1.02 | S. cerevisiae deletion strains, locus YNL250W, strain rad50, hits give low values 1.01 | S. cerevisiae deletion strains, locus YNL271C, strain bni1, hits give low values 1.01 | S. cerevisiae deletion strains, locus YNL298W, strain CLA4, hits give low values 1.03 | S. cerevisiae deletion strains, locus YNL307C, strain MCK1, hits give low values 1.03 | S. cerevisiae deletion strains, locus YNL322C, strain KRE1, hits give low values 1 | S. cerevisiae deletion strains, locus YNR052C, strain pop2, hits give low values 1.02 | S. cerevisiae deletion strains, locus YOL006C, strain TOP1, hits give low values 1.1 | S. cerevisiae deletion strains, locus YOL012C, strain htz1 0.785 | S. cerevisiae deletion strains, locus YOL147C, strain pex11, hits give low values 1.01 | S. cerevisiae deletion strains, locus YOR061W, strain CKA2, hits give low values 1.01 | S. cerevisiae deletion strains, locus YOR069W, strain VPS5, hits give low values 1.02 | S. cerevisiae deletion strains, locus YOR136W, strain idh2, hits give low values 1.02 | S. cerevisiae deletion strains, locus YOR144C, strain elg1, hits give low values 1.01 | S. cerevisiae deletion strains, locus YOR184W, strain ser1, hits give low values 1.05 | S. cerevisiae deletion strains, locus YOR316C, strain cot1, hits give low values 1.02 | S. cerevisiae deletion strains, locus YPL055C, strain LGE1, hits give low values 0.99 | S. cerevisiae deletion strains, locus YPL241C, strain CIN2, hits give low values 1 | S. cerevisiae deletion strains, locus YPR119W, strain clb2, hits give low values 1 | S. cerevisiae deletion strains, locus YPR141C, strain kar3, hits give low values 1.01 | S. cerevisiae deletion strains, locus YPR163C, strain tif3, hits give low values 1.03 | S. cerevisiae deletion strains, locus YPR167C, strain met16, hits give low values 1.01 | S. cerevisiae deletion strains, strain wtn01, hits give low values 1.01 | S. cerevisiae strains, strain wild type, hits give low values 1
